# IL-1B inflam inh – blocks inflammasome-driven IL-1 beta release; THP-1 LPS/ATP IL-1B secretion, AlphaLISA, 16 h; hits give low values; activity change, % at 57.5 µM; 360,000 compounds, 4.7% hits; in the data active means activity change below about -50%; inconclusive means mostly about -30% to -49%
#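 THP-1 cells pretreated 1 hr with compounds (up to 57.5 uM final), then stimulated with LPS (250 ng/mL final) plus ATP (1.25 mM final); secreted IL-1B measured by AlphaLISA after 16 hr, decreased signal indicating inhibition.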
# TDP1 cell CPT – growth inhibition of DT40 Tdp1-/-;hTDP1 cells with camptothecin (screen for TDP1 inhibitors); 420,000 compounds, 12% hits; Potency, µM (series often up to 46.2 µM), for the others: top-dose activity change, negative = growth inhibition, most hits filed as inhibitors; chicken DT40 Tdp1-/-;hTDP1 cells + 20 nM CPT, ATP luminescence, 48 h; further: potency means the concentration at half of the fitted maximal effect; nearly all actives have a fitted effect of over 55% in size
#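 Cell growth measured by CellTiter-Glo luminescence after a minimum 48 h, 37 C compound exposure with 20 nM CPT in Tdp1-knockout DT40 cells stably expressing hTDP1, seeded 400/well; qHTS titration format.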
# HT1080 IDH1KD tx – kills HT-1080 cells with IDH1 knockdown. 360,000 compounds, 2% hits. HT-1080 IDH1 knockdown viability, ATP luminescence, 48 h. AID 686971. Potency, µM (top dose mostly 46.1 µM), without a hit: at the highest dose activity, negative = toxicity, most hits filed as cytotoxic;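 further: potency means the concentration at half of the fitted maximal effect; 0% = DMSO wells and -100% = cell-free medium wells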
#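 Luminescent ATP read-out (CellTiter-Glo, 10 min at room temperature) after 48 h compound exposure at 37 °C gave viability of IDH1-knockdown HT-1080 cells. Activity was normalised to DMSO and cell-free wells, then fitted as concentration-response curves.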
# TDP1 cell noCPT – qHTS for Inhibitors of human tyrosyl-DNA phosphodiesterase 1 (TDP1): qHTS in cells in absence of CPT; DT40 Tdp1-/- hTDP1 cells, no CPT, ATP luminescence, 48 h; Potency, µM (top dose mostly 46.2 µM), without a hit: top-dose activity change, negative = growth inhibition, actives largely listed as inhibitors; 420,000 compounds, 15% hits; AID 686978, 2013; further: potency means the concentration at half of the fitted maximal effect; nearly all actives have a fitted effect of over 55% in size
#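 Cells were dispensed at 400 per well, compounds added by pin tool, plates incubated ≥48 hr at 37 °C, then CellTiter-Glo added for 30 min at room temperature before luminescence reading. Line: DT40 Tdp1-/- complemented with hTDP1; camptothecin omitted.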
# ALOX12 inh – blocks human arachidonate 12S-lipoxygenase; purified 12hLO, xylenol orange hydroperoxide absorbance; Potency, µM (highest dose often 108 µM), for the others: top-dose activity change, negative = inhibition, actives largely listed as inhibitors; 580,000 compounds, 1.1% hits; AID 1671190; P18054; further: potency means the concentration at half of the fitted maximal effect
# Target sequence (P18054 whole entry, looked up): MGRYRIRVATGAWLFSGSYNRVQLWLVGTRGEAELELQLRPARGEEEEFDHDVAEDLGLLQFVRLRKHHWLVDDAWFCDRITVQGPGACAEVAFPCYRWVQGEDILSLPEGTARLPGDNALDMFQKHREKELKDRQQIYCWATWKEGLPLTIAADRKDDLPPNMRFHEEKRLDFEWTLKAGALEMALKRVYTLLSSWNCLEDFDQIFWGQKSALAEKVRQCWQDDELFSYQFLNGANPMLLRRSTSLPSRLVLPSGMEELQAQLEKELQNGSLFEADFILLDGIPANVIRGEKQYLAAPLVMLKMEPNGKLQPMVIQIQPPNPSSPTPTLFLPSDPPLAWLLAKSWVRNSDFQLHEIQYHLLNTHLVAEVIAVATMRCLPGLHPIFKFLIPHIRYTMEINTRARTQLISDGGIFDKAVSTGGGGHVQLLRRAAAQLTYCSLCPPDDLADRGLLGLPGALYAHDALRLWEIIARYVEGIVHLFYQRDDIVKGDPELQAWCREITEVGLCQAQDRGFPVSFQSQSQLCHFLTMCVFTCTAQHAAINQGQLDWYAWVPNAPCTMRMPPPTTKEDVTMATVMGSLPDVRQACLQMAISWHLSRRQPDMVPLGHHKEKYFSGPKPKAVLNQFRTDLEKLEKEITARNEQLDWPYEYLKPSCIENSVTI
#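 Purified human 12hLO at 150 nM in 25 mM Hepes, 0.01% Triton X-100, pH 7.0, preincubated 15 min at room temperature with compound. Reaction started with 40 uM arachidonic acid, 30 min at room temperature. Hydroperoxide measured by Fe-xylenol orange, 573/405 nm absorbance ratio.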
# HT1080-NT tox – kills 2HG-producing HT-1080-NT fibrosarcoma cells. HT-1080-NT fibrosarcoma viability, CellTiter-Glo ATP luminescence, 48 h. Potency, µM (doses to about 46.1 µM), for inactives: top-dose activity, negative = less viability, hits mostly cytotoxic. 360,000 compounds, 1.6% hits. AID 686970;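 further: NT is the 2HG producing partner of a matched IDH1 knockdown line; potency means the concentration at half of the fitted maximal effect; 0% = DMSO-treated cells and -100% = media-only wells without cells; nearly all actives have a fitted effect of over 55% in size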
#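 750 cells/well, RPMI + 5% FBS; 2 h settle, compound pin-transfer, 48 h at 37 degrees C. CellTiter-Glo 10 min RT, luminescence. Normalized to DMSO and media-only wells.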
# * hit, by the source's call; ? = inconclusive; nt = no result given; [ ] = dose if it differs, or a comment. Only a selection was taken, and hits are over-represented in it overall. Unless noted, the call rests on the fitted dose curve; in most records, active means well fitted curve in the direction sought with a large enough effect; inconclusive means small, poorly fitted or top-dose-only effect, or another doubt; inactive means no such curve, though single readings can be large; an effect the other way counts as inactive or inconclusive. Unless noted, on the % scale 0 is the no-effect control and ±100 the full control effect.
SMILES,IL-1B inflam inh,TDP1 cell CPT,HT1080 IDH1KD tx,TDP1 cell noCPT,ALOX12 inh,HT1080-NT tox
Nc1nc(Nc2ccccc2F)sc1C(=O)c1ccc(Cl)cc1,nt,?,nt,?,-13.0%,nt
O=C(CCCCCNc1nc(=S)[nH]c2ccccc12)NCc1ccccc1Cl,nt,nt,nt,nt,-10.3%,nt
COc1cc(NC(=O)Cn2nc(C(F)(F)F)c3c2CCC3)cc(OC)c1OC,nt,?,nt,9.2µM*,0.0%,nt
Cc1c(F)cccc1NC(=O)CCCCCC1NC(=O)NC1C (stereo unspecified),-96.9*,0.5%,1.7%,-19.3%,2.5%,4.9%
COc1cc(-c2cc3nc(NCc4cccc(Cl)c4)ccn3n2)cc(OC)c1OC,17.8,6.51µM*,9.2µM*,5.17µM*,0.5%,16.4µM*
C#CCN(CCC(=O)NC(N)=O)Cc1ccc(C)cc1,nt,nt,nt,nt,-16.8%,nt
Cc1ccc2c(c1)NC(=O)c1cccnc1O2,nt,0.1%,nt,-22.8%,-16.1%,nt
COc1ccc(C(=O)NNC(=S)NC(=O)c2ccc(F)cc2)cc1Br,81.1,?,?,?,?,?
CCC(C)Sc1ccc([C@@H]2[C@H]3C(=O)N(CC)C(=O)[C@H]3[C@]3(C(=O)OC)CCCCN23)cc1 (stereo partly specified),-10.5,?,-30.0%,16.4µM*,?,-21.3%
COc1ccc(NC(=O)CCn2c(=O)c3cccn3c3cccnc32)c(OC)c1,nt,?,nt,14.6µM*,-25.2%,nt
CCOc1cc(C)ccc1OCc1nnc(SCC(=O)NC2CCCCC2)n1C,nt,nt,nt,nt,14.9%,nt
CC(C)CCn1nc(C(=O)OCc2nnc(-c3ccccc3)o2)c2ccccc2c1=O,nt,nt,nt,nt,-0.2%,nt
CNc1oc(/C=C/c2cc(OC)c(OC)c(OC)c2)nc1C#N,nt,?,nt,23.1µM*,3.9%,nt
CCOc1ccc(NC(=O)c2ccc(NC(=O)c3cn4c5c(c(N6CCN(C)CC6)c(F)cc5c3=O)OCC4C)cc2)cc1 (stereo unspecified),-12.3,5.17µM*,9.0%,4.61µM*,?,-8.9%
Cc1cccc(CSc2ncnc3c2cnn3Cc2ccccc2)c1,-9.5,-22.4%,2.2%,?,0.0%,6.4%
O=C1CC(c2noc(Cc3ccc(F)cc3)n2)CN1c1ccc(F)c(Cl)c1 (stereo unspecified),nt,nt,nt,nt,65.0%,nt
CCOC(=O)c1[nH]c(C)c(C(=O)OCC)c1C,-24.2,0.6%,9.9%,0.4%,14.8%[57.4 µM],7.1%
O=C(NCCn1cccc1-c1nc(-c2ccccc2)no1)c1ccc(F)c(Cl)c1,nt,nt,nt,nt,57.5%,nt
O=C(CSc1nnc(-c2csc3c2CCCC3)o1)Nc1ccccc1,-50.2*,?,-2.5%,?,20.9%,-11.1%
O=C(O)/C(=C\c1ccc(Cl)c([N+](=O)[O-])c1)c1ccc(S(=O)(=O)N2CCCCC2)s1,17.7,22.3%,1.5%,-18.7%,?,-0.5%
C=CCc1ccccc1OCCOc1ccccc1/C=C(/C#N)C(N)=O,nt,nt,nt,nt,-16.5%,nt
COc1ccc(/C=N/Nc2nnc(Cc3ccc(OC)c(OC)c3)c(=O)[nH]2)cc1,9.4,25.9µM*,-22.6%,16.4µM*,-15.1%,-29.2%
O=C(N/N=C/c1ccc(Oc2ccccc2)cc1)c1cccs1,nt,nt,nt,nt,23.6%,nt
